# Reference: PubChem BioAssay
# Calls of active or inactive are those of the source.
# Columns and labels:
# [1] = system: Plasmodium falciparum Sir2 (PF13_0152, Sir2A); assay: pfSir2 binders on small-molecule microarrays, primary screen, biochemical, small-molecule microarray, 635 nm fluorescence (AID 1098); settings: small-molecule microarray binding, fluorescence 635 nm; higher = more signal;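 also: score merges spot fluorescence intensity with its signal-to-noise ratio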
# [2] = small-molecule microarray binders of probe aDKK1, primary screen, biochemical, biotinylated probe, 635/667 nm fluorescence (AID 1099); settings: higher = more signal;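 also: score merges 667nm spot fluorescence with signal to noise across triplicate slides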
# [3] = small-molecule microarray binders of probe aCHRDL2, primary screen, biochemical, biotinylated probe, 635/667 nm fluorescence (AID 1100); settings: higher = more signal
# [4] = splicing luciferase reporter signal modulators, primary screen, spliceosome inhibition project, cell-based, HEK293, splice +/- reporter (AID 1101); settings: luminescence, 24 h, higher = more signal, called active from +8 up or from −8 down;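 also: HEK293 cells carrying a splicing-competent luciferase reporter gene; test concentration not given here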
# [5] = target: Fibroblast growth factor 10 (Homo sapiens) (UniProt O15520); assay: FGF10 binders on small-molecule microarrays, primary screen, biochemical, small-molecule microarray, 635 nm fluorescence (AID 1102); settings: FGF10 binding, fluorescence 635 nm, higher = more signal
# Chain of Fibroblast growth factor 10 (Homo sapiens) (O15520 whole entry, looked up): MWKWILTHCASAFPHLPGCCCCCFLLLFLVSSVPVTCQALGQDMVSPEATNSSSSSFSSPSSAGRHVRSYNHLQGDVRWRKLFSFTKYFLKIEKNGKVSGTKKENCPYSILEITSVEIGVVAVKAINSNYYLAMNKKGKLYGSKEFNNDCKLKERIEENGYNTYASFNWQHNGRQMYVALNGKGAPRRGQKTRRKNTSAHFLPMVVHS
# [6] = system: glycogen synthase kinase-3 (GSK3A per assay name; protocol says GSK3B); assay: GSK3 binders on small-molecule microarrays, primary screen, biochemical, small-molecule microarray, 635 nm fluorescence, GSK3A (AID 1103); settings: small-molecule microarray binding, fluorescence 635 nm; higher = more signal; also: the record names both GSK3A and GSK3B
# [7] = target: Epidermal growth factor receptor (Homo sapiens) (UniProt P00533); assay: EGFR binders on small-molecule microarrays, primary screen, biochemical, small-molecule microarray, 635 nm fluorescence (AID 1104); settings: EGFR binding, higher = more signal;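 also: score merges 667 nm emission intensity with spot signal to noise over triplicate slides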
# Chain of Epidermal growth factor receptor (Homo sapiens) (P00533 whole entry, looked up): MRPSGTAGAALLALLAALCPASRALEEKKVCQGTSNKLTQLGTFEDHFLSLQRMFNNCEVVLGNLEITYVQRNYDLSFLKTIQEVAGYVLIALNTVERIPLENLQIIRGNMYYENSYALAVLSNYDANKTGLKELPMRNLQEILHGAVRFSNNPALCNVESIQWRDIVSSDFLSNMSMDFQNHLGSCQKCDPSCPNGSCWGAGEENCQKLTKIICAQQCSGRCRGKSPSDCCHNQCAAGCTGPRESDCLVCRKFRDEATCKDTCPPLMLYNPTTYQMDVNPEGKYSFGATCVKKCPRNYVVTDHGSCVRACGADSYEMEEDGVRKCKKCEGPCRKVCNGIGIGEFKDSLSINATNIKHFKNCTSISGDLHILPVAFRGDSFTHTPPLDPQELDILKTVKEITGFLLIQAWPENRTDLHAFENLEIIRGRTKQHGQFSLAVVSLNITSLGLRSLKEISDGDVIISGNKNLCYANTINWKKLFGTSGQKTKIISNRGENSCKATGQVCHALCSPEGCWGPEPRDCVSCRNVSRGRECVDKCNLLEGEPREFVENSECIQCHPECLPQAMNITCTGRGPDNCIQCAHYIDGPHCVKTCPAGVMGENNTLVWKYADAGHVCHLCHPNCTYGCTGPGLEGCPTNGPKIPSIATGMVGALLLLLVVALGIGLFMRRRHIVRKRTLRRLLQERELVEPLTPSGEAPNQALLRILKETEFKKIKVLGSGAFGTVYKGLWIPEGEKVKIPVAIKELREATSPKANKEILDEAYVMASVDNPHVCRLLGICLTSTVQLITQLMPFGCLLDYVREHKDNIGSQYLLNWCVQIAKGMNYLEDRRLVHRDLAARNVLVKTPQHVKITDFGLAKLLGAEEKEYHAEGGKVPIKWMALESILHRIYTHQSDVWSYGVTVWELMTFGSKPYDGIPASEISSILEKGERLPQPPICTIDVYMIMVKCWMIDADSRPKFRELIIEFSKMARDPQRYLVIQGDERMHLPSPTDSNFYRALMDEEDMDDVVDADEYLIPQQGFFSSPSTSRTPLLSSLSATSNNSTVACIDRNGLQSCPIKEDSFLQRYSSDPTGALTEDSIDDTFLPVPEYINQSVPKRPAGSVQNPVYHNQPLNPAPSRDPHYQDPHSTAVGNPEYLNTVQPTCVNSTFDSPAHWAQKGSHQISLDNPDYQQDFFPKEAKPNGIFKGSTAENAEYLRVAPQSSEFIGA
# [8] = target: Follistatin-related protein 3 (Homo sapiens) (UniProt O95633); assay: FSTL3 binders on small-molecule microarrays, primary screen, biochemical, small-molecule microarray, 635 nm fluorescence (AID 1105); settings: FSTL3 binding, higher = more signal;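 also: score merges emission near 667 nm and signal to noise per printed spot across three slides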
# Chain of Follistatin-related protein 3 (Homo sapiens) (O95633 whole entry, looked up): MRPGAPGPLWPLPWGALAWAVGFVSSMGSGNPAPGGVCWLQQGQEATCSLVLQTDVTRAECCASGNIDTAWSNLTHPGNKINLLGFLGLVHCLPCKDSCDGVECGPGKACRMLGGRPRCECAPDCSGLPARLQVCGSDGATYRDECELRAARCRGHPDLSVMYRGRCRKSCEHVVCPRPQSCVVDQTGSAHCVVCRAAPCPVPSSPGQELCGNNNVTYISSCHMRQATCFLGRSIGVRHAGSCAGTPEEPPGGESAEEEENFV
# [9] = target: Dickkopf-related protein 1 (Homo sapiens) (UniProt O94907); assay: DKK1 binders on small-molecule microarrays, primary screen, biochemical, small-molecule microarray, 635 nm fluorescence scan (AID 1106); settings: DKK1 binding, higher = more signal;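 also: score merges emission near 667 nm with signal to noise over three replicate slides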
# Chain of Dickkopf-related protein 1 (Homo sapiens) (O94907 whole entry, looked up): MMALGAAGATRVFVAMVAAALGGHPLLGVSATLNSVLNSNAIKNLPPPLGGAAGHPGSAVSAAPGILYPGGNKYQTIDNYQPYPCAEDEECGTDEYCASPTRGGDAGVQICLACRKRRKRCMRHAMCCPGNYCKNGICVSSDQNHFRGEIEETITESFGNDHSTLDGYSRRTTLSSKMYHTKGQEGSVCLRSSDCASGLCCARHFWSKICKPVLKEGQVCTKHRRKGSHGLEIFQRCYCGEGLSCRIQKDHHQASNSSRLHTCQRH
# [10] = system: Inhibin beta A chain (activin A); assay: INHBA (activin A) binders on microarrays, primary screen, biochemical, small-molecule microarray, 635 nm fluorescence scan (AID 1107); settings: small-molecule microarray binding, higher = more signal;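 also: mouse activin A protein probed at 4.33 µg/mL on printed slides; score merges bound-protein fluorescence near 667 nm with spot signal-to-noise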
# [11] = system: Human papillomavirus type 1a protein E7 (residues 44-93); assay: HPV1a E7 fragment binders on microarrays, primary screen, biochemical, small-molecule microarray, residues 44-93, 635 nm fluorescence (AID 1108); settings: small-molecule microarray binding, fluorescence 635 nm; higher = more signal;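 also: E7 fragment applied at 1 µg/mL in TBST for 1 h at 4 C; score combines spot fluorescence with its signal to noise ratio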
# [12] = modulators of HCV replicon luciferase signal, primary screen, HCV replication inhibitor project, Huh7 cells, luciferase reporter (AID 1109); settings: 48 h, higher = more signal;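 also: huh7 hepatoma cells harbouring a luciferase neomycin HCV replicon reporter; luciferase luminescence as measure of HCV replicon replication; test concentration not given here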
# [13] = target: Left-right determination factor 2 (Homo sapiens) (UniProt O00292); assay: LEFTY2 binders on small-molecule microarrays, primary screen, biochemical, small-molecule microarray, 635 nm fluorescence scan (AID 1110); settings: LEFTY2 binding, higher = more signal
# Chain of Left-right determination factor 2 (Homo sapiens) (O00292 whole entry, looked up): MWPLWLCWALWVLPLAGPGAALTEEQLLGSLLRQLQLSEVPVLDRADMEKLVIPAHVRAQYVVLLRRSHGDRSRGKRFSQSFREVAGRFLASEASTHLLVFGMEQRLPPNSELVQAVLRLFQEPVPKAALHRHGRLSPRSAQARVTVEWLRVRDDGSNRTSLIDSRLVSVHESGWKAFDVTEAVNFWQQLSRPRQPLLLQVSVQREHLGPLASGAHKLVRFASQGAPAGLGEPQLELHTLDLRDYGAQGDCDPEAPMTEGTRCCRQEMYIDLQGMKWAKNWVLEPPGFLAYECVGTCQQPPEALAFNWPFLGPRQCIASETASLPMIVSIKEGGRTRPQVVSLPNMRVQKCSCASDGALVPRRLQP
# [14] = target: Calmodulin-1 (Homo sapiens) (UniProt P0DP23); assay: CALM1 binders on microarrays, EGTA buffer, profiling panel, biochemical, small-molecule microarray, Cy5-labelled CALM1 (AID 1111); settings: Cy5-CALM1 binding fluorescence, higher = more signal;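 also: labelled calmodulin applied in Tris saline Tween buffer holding calcium plus EGTA and DTT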
# [15] = target: Calmodulin-1 (Homo sapiens) (UniProt P0DP23); assay: calcium-bound CALM1 binders on microarrays, profiling panel, artefact control for SMM control-protein annotation, biochemical, small-molecule microarray, Cy5-labelled CALM1, plus calcium (AID 1112); settings: Cy5-CALM1 binding fluorescence, higher = more signal;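 also: score merges spot fluorescence with signal to noise from triplicate slides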
# [16] = small-molecule microarray binders of probe aWnt5a, primary screen, biochemical, biotinylated probe, 635/667 nm fluorescence (AID 1113); settings: higher = more signal;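 also: score merges 667 nm fluorescence intensity with signal-to-noise per printed feature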
# [17] = small-molecule microarray binders of probe aShh, primary screen, biochemical, biotinylated probe, 635/667 nm fluorescence (AID 1114); settings: higher = more signal;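 also: probe is biotin-labelled aShh protein from a stem cell growth factor screen; measures binding of labelled protein to compounds printed on the slide; score merges feature fluorescence at 667 nm with signal-to-noise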
# [18] = small-molecule microarray binders of probe aNog, primary screen, biochemical, biotinylated probe, 635/667 nm fluorescence (AID 1115); settings: higher = more signal;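 also: probe is biotinylated aNog protein used at 0.15 µg/mL for 1 h at 4 C; z-score combines 667 nm fluorescence of each spot with its signal to noise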
# [19] = target: Torsin-1A-interacting protein 1 (Homo sapiens) (UniProt Q5JTV8); assay: LAP1 binders from COS7 cell lysate, primary screen, small-molecule microarray, 635/667 nm fluorescence (AID 1116); settings: COS7-hLAP1 lysate binding, 635 nm fluorescence, higher = more signal
# Chain of Torsin-1A-interacting protein 1 (Homo sapiens) (Q5JTV8 whole entry, looked up): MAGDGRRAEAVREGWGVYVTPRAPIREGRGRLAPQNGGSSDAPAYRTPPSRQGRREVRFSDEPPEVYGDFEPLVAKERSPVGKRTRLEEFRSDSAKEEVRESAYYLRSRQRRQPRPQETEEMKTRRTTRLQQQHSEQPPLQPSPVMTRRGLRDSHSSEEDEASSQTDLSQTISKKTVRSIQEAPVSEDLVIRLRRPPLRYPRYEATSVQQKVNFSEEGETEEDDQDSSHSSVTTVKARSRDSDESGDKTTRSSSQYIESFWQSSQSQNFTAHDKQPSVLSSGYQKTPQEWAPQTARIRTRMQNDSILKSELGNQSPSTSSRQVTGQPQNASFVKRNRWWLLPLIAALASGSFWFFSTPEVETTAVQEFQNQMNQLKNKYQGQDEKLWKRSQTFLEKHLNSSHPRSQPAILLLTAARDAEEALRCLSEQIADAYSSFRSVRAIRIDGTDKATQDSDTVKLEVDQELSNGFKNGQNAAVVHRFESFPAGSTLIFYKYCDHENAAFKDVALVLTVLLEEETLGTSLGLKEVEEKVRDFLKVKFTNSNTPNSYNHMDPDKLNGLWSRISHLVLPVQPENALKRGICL
# [20] = target: Alpha-bungarotoxin (Bungarus multicinctus) (UniProt P60615); assay: alpha-bungarotoxin binders on microarray, profiling panel, artefact control for SMM control protein annotation, biochemical, small-molecule microarray, Alexa647 label, 635/667 nm fluorescence (AID 1117); settings: alpha-BTX-A647 binding fluorescence, higher = more signal
# Chain of Alpha-bungarotoxin (Bungarus multicinctus) (P60615 whole entry, looked up): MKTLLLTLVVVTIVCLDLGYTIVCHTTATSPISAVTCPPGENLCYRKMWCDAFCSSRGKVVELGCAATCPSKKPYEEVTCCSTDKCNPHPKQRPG
Structure (SMILES),composite z-score [1],composite z-score [2],composite z-score [3],z-score [4],composite z-score [5],composite z-score [6],composite z-score [7],composite z-score [8],composite z-score [9],composite z-score [10],composite z-score [11],z-score [12],composite z-score [13],composite z-score [14],composite z-score [15],composite z-score [16],composite z-score [17],composite z-score [18],composite z-score [19],composite z-score [20]
CC(CO)N1C(=O)[C@@H]2C3C(=O)OCCC/C=C\[C@H]3OC23C=CCN(Cc2ccccc2)C(=O)[C@@H]13 (stereo not given in full),0.608,-0.206,0.0202,-0.992 (inactive),-0.559,-0.236,-0.794,-0.639,-0.386,1.21,-0.412,-0.159,-0.784,-0.182,-0.292,-0.176,-0.0769,-0.036,-0.307,-1.53
C=C(COC)C(=O)CC[C@@H](OC(=O)c1ccccc1-c1ccccc1C(=O)O)c1cccc(OCCO)c1,0.147,-0.0386,0.0203,0.306 (inactive),0.552,-0.116,-0.837,-0.0053,-0.0221,1.19,-1.75,-0.54,0.0941,-1.17,-1.09,-0.096,-0.153,0.176,0.671,1.02
C=C(COC)/C(=C/C[C@H](OC(C)=O)c1cccc(OCCO)c1)c1cc(C(=O)OC)ccc1OC,0.84,0.0919,-0.143,-4.8 (inactive),1.21,0.656,0.0086,1.33,1.47,0.981,-0.109,-4.08,0.38,-0.547,-0.377,-0.0556,-0.0146,-0.201,0.188,-0.284
COCCCNC(=O)[C@@]1(CCS(=O)(=O)c2ccccc2)N=C(c2ccc(OCCCO)cc2)O[C@H]1c1ccccc1CN=[N+]=[N-],1.14,1.17,1.12,-0.594 (inactive),1.14,1.31,0.184,0.847,0.245,1.22,1.13,-2.04,0.266,2.02,0.986,0.183,0.81,0.64,0.732,2.42
C[C@@H](OCc1ccccc1)C1NC(=O)[C@@]23C(=O)N[C@@H](Cc4ccccc4)C2[C@H](C)[C@@]2(C)O[C@H]2C3/C=C/C/C=C\CNC(=O)[C@@H]2CCCN2C1=O (stereo not given in full),-0.381,-0.308,-0.39,0.253 (inactive),0.097,-0.616,-0.324,0.819,0.34,1.75,-2.3,-1.06,-0.0437,-1.46,-1.23,-0.197,-0.138,-0.247,-0.417,-0.236
CC(=O)NCCCC[C@@H]1NC(=O)[C@@H]2C[C@H](C(=O)O)[C@H](c3cccc(OCCO)c3)N2C1=O,1.25,-0.018,-0.37,-0.877 (inactive),1.13,1.21,0.782,0.787,1.21,-0.456,0.952,0.436,1.46,-0.188,-0.789,-0.0403,-0.0626,-0.37,0.947,1.03
COCCOC(=O)N1C(=O)[C@@]2(c3cc(C#CCNC(N)=O)ccc31)[C@H](c1ccccc1OCCO)N1[C@H](c3ccccc3)[C@H](c3ccccc3)OC(=O)[C@H]1[C@@H]2C(=O)Nc1nc2ccccc2s1,0.852,0.868,1.13,-0.349 (inactive),0.141,0.218,0.135,0.572,0.505,0.887,0.872,0.048,0.163,1.58,1.14,-0.0758,0.284,0.561,0.745,2.51
CCOC(=O)C[C@H]1[C@H](OC(=O)c2ccc(-c3ccccc3)cc2)[C@@H](NC(=O)C2CCCCC2)c2cc(OCCCO)ccc2N1C(=O)c1ccc2ccccc2n1,0.13,0.414,0.111,-1.65 (inactive),0.651,0.708,0.0502,0.392,1.12,-0.167,1.19,-0.241,0.197,1.24,0.854,0.0102,-0.0133,0.037,0.729,0.608
COCCOC(=O)N1C(=O)[C@@]2(c3ccccc31)[C@H](C(=O)Nc1nc3ccccc3s1)[C@H]1C(=O)O[C@H](c3ccccc3)[C@H](c3ccccc3)N1[C@@H]2c1ccc(O)cc1,1.05,0.356,0.361,-1.56 (inactive),0.998,1.29,0.534,0.775,0.709,0.927,1.1,-2.04,1.02,1.74,1.07,0.0044,0.489,0.134,0.94,2.07
COCCOC(=O)N1C(=O)[C@@]2(c3cc(C#CC4(O)CCCCCC4)ccc31)[C@H](C(=O)NC[C@H](O)c1ccccc1)[C@H]1C(=O)O[C@H](c3ccccc3)[C@H](c3ccccc3)N1[C@@H]2c1ccccc1OCCO,1.27,0.145,0.348,-0.747 (inactive),1.15,1.31,0.479,1.33,0.95,0.158,0.726,-2.56,0.678,1.18,0.0465,-0.129,0.699,-0.0939,0.945,1.45
C=C(C(=O)CC[C@@H](OC(C)=O)c1ccccc1OCCO)C(C)C,0.967,-0.416,-0.0909,-1.41 (inactive),1.14,-0.465,-0.847,-0.406,0.108,0.959,-0.512,-3.88,-0.325,-0.942,-1.21,-0.202,-0.153,-0.0783,0.495,-0.175
